# Data: paper PMC5540273 (PLoS ONE, 2017)
# Several values for one entry are separate records, joined by “and”; a condition that tells them apart may be missing. Identical values can stand only once. Like-named read-outs stand apart in the source and are kept apart here.
# Tests used:
# RIPK5 = details: concentration: 1 μM, replicates: in singlicate; n = 1
# ROCK1 = details: concentration: 1 μM, replicates: in singlicate, n = 1
# ROCK2 = details: concentration: 1 μM, replicates: in singlicate, n = 1
# ROS1 = details: concentration: 1 μM, replicates: in singlicate, n = 1
# [1] = system: RPS6KA4(Kin.Dom.1-N-terminal); details: concentration: 1 μM, replicates: in singlicate, n = 1
# [2] = system: RPS6KA4(Kin.Dom.2-C-terminal); details: concentration: 1 μM, replicates: in singlicate; n = 1
# [3] = system: RPS6KA5(Kin.Dom.1-N-terminal); details: concentration: 1 μM, replicates: in singlicate, n = 1
# [4] = system: RPS6KA5(Kin.Dom.2-C-terminal); details: concentration: 1 μM, replicates: in singlicate, n = 1
# [5] = system: T1, RSK1(Kin.Dom.1-N-terminal); details: concentration: 1 μM, replicates: in singlicate, n = 1
# T1 construct: gene RPS6KA1
# [6] = system: T2, RSK1(Kin.Dom.2-C-terminal); details: concentration: 1 μM, replicates: in singlicate; n = 1
# T2 construct: gene RPS6KA1
# 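Also: KINOMEscan kinase panel screen.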
SMILES,%Inh (RIPK5),%Inh (ROCK1),%Inh (ROCK2),%Inh (ROS1),%Inh [1],%Inh [2],%Inh [3],%Inh [4],%Inh [5],%Inh [6],%Inh (ROCK1; 1 µM),%Inh (ROCK2; 1 µM),%Inh (ROS1; 1 µM),%Inh ([1]; 1 µM),%Inh ([3]; 1 µM),%Inh ([4]; 1 µM),%Inh ([5]; 1 µM)
O=c1cc(N2CCOCC2)nc2n(Cc3cccc(Cl)c3Cl)c(C3CC3)nn12 [GSK2358994],7%,0%,0%,0%,0%,16%,0%,0%,0%,17%,–,–,–,–,–,–,–
COc1cc2c(cc1OCCN1CCN(C)CC1)ncc1c3ccc(C#N)cc3[nH]c21,33%,98.1%,99.4%,0%,0%,0%,0%,71%,0%,26%,–,–,–,–,–,–,–
CC(C)(C)n1cnc2c(N)ncnc21 [SKF-97359],0%,52%,33%,64%,10%,0%,0%,0%,0%,80%,–,–,–,–,–,–,–
CSc1ccc(-c2cc3ncnc(SCC(=O)O)c3s2)cc1,0%,0%,0%,3%,0%,0%,0%,0%,9%,12%,–,–,–,–,–,–,–
CC(C)(CN)c1nc(-c2ccc(Cl)c(O)c2)c(-c2ccncc2)[nH]1.O=C(O)C(F)(F)F [SB-477794],0%,–,–,–,–,0%,–,–,–,35%,28% and 43%,49% and 40%,15% and 53%,0% and 23%,5% and 0%,7% and 36%,16% and 15%
CN1c2ccc(NCc3ccc(F)cc3)cc2-c2c(cnn2C)S1(=O)=O,0%,0%,0%,0%,0%,0%,0%,0%,0%,20%,–,–,–,–,–,–,–
COc1ccc(Nc2ncc(C#N)c(Nc3ccccc3C(N)=O)n2)cc1N1CCN(C)CC1.Cl [GSK1558669],98.7%,87%,91.2%,97%,100%,97%,98%,44%,99.7%,47%,–,–,–,–,–,–,–
Cc1nnc(-c2ccc3occ(-c4ccc(C(C)O)cc4)c3c2)o1 (stereo not drawn),0%,5%,0%,0%,9%,25%,20%,0%,9%,1%,–,–,–,–,–,–,–
Cc1cccc(-c2nc(Nc3ccc4ncsc4c3)c3ccccc3n2)n1 [GW867588],24%,45%,13%,17%,30%,0%,0%,8%,0%,16%,–,–,–,–,–,–,–
c1ccc(-c2cc(-c3c[nH]nc3-c3ccccn3)ccn2)cc1 [GW576604],0%,10%,30%,21%,0%,0%,0%,3%,0%,1%,–,–,–,–,–,–,–
O=c1cc(N2CCOCC2)nc2n(Cc3cccc(C(F)(F)F)c3)ccn12 [GSK2297543],0%,0%,17%,32%,13%,0%,4%,6%,0%,15%,–,–,–,–,–,–,–
COc1ccc(CNC(=O)NC2CCN(c3ccnc(Nc4ccc(OC)cc4)n3)C2)cc1 (stereo not drawn) [GSK1379727],55%,40%,40%,0%,0%,0%,7%,0%,0%,0%,–,–,–,–,–,–,–
Cc1c(Cn2c(C)nn3c(=O)cc(N4CCOC(C)C4)nc23)cccc1C(F)(F)F (stereo not drawn) [GSK2344444],0%,0%,10%,14%,21%,0%,0%,0%,0%,6%,–,–,–,–,–,–,–
NS(=O)(=O)CCc1cccc(Nc2nccc(-c3c(-c4cccc(NC(=O)c5c(F)cccc5F)c4)nn4ccccc34)n2)c1 [GSK336735],10%,24%,0%,79%,53%,0%,63%,6%,100%,0%,–,–,–,–,–,–,–
CCCCCc1nc2c(N)ncnc2n1CCCCC [SKF-97255],8%,90.1%,59%,1%,6%,0%,14%,9%,8%,11%,–,–,–,–,–,–,–
